Holding throughout (assay): DAPPL (digital affinity profiling via proximity ligation, sequencing); 10 mM Tris-HCl pH 7.5, 50 mM NaCl, 1 mM DTT, 4% glycerol, room temperature, 30 min; GST-TFs on glutathione beads, 16-mer random dsDNA library, 0.1% formaldehyde crosslink after washing; high values mean tight binding
In one assay the target is T1, FLI1 (Homo sapiens, UniProt Q01543 1-452).
T1 sequence: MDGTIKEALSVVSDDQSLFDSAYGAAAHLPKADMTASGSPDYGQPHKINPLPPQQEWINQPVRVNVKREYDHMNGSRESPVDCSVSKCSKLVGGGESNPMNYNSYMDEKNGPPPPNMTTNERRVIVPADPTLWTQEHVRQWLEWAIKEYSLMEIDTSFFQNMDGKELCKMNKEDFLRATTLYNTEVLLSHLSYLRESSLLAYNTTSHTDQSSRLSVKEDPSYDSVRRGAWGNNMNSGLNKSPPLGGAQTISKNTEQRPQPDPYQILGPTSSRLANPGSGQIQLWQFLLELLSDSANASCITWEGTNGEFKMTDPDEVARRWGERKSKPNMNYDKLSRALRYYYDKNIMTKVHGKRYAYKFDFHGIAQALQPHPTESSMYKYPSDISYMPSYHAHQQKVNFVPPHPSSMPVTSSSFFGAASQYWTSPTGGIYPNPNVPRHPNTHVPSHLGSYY
The following applies: protein: recombinant; tags: N-terminal GST; dsDNA, one strand shown. Put shortly:
(§1)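 Each value of binding signal is a hexamer's read frequency for a factor divided by the same hexamer's frequency in the tag-only sample. Barcoded, bead-captured GST fusions of human transcription factors made in yeast were pooled with that sample and incubated with 200 nmole of a random double-stranded 16-mer DNA library in Tris/NaCl/DTT/glycerol buffer at room temperature for 30 min. Washing, 0.1% formaldehyde crosslinking, proximity ligation, PCR and Illumina NextSeq500 sequencing followed.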

For a further assay, the target named is T2, ELK1 (Homo sapiens, UniProt P19419 1-428).
T2 sequence: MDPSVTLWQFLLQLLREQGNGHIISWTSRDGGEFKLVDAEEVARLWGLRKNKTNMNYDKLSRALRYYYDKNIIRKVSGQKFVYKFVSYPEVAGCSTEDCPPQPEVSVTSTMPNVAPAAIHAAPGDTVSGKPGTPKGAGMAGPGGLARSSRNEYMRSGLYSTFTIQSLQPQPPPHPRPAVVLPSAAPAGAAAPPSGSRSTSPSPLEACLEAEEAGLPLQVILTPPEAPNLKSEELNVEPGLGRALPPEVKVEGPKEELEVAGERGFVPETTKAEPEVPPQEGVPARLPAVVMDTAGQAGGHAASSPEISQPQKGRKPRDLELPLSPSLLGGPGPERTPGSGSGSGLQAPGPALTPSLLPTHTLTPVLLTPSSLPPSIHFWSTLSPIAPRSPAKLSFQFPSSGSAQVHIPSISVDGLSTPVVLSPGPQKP
The settings on record: protein: recombinant; tags: N-terminal GST; dsDNA, one strand shown. In outline: as §1

The next assay deals with T3, GABPA (Homo sapiens, UniProt Q06546 1-454).
T3 sequence: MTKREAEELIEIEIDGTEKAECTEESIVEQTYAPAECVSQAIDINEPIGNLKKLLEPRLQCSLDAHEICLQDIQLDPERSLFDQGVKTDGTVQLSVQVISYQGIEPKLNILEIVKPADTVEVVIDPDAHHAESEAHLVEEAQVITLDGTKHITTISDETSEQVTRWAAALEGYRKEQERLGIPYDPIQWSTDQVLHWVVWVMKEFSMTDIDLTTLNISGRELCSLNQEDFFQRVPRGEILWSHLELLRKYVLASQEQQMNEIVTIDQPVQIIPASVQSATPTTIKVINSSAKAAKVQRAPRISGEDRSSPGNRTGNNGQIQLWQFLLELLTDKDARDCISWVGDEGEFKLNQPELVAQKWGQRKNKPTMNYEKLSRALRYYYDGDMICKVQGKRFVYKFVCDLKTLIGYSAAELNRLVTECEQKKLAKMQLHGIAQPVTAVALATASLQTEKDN
The settings on record: protein: recombinant; tags: N-terminal GST; dsDNA, one strand shown. Put shortly:
as §1

The target of a further assay is ELF1 (Homo sapiens, UniProt P32519 1-619). The following applies: protein: recombinant; tags: N-terminal GST; dsDNA, one strand shown. Put shortly: as §1
The next assay deals with SPIB (Homo sapiens, UniProt Q01892 1-262). The settings on record: protein: recombinant; tags: N-terminal GST; dsDNA, one strand shown. In outline: as §1
In the next assay the target is T4, ELK3 (Homo sapiens, UniProt P41970 1-407).
T4 sequence: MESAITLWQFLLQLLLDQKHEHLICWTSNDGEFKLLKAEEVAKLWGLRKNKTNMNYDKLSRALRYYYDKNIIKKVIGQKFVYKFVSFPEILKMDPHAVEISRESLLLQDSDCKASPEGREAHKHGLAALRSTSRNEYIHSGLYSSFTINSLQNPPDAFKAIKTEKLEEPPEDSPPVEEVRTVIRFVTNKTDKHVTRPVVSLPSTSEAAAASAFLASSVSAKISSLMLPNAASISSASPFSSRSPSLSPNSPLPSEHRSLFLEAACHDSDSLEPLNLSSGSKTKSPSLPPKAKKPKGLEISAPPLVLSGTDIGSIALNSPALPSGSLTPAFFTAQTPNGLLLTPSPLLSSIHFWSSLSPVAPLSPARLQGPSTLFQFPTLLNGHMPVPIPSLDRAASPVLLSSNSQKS
The following applies: protein: recombinant; tags: N-terminal GST; dsDNA, one strand shown. In outline: as §1

The target in another assay is HSF1 (Homo sapiens, UniProt Q00613 1-529). The settings on record: protein: recombinant; tags: N-terminal GST; chain copies: 3; dsDNA, one strand shown. In outline: as §1
The target of the next assay is T5, ELK4 (Homo sapiens, UniProt P28324-2 1-405).
T5 sequence: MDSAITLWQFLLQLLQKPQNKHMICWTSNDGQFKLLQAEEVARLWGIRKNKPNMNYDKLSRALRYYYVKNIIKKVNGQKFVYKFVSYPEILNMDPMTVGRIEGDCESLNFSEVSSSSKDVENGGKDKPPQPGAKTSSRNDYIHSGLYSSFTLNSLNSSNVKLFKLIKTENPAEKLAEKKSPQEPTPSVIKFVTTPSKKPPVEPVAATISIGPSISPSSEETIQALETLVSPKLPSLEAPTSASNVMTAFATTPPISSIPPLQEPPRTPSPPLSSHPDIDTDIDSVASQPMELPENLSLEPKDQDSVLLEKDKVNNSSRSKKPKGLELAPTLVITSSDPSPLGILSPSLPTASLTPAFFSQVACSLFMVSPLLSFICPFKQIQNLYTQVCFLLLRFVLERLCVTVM
The following applies: protein: recombinant; tags: N-terminal GST; dsDNA, one strand shown. In outline:
as §1

The target in a further assay is T6, ETV2 (Homo sapiens, UniProt O00321 1-342).
T6 sequence: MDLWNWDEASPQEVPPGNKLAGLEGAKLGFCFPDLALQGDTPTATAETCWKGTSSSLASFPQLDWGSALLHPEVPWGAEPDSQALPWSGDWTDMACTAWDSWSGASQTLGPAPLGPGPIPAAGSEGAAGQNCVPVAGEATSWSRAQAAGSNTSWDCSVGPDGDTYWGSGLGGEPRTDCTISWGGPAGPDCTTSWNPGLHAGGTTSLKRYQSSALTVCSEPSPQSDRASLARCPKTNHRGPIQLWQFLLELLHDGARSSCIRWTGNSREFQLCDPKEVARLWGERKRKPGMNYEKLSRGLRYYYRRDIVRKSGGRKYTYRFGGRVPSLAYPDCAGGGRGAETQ
The following applies: protein: recombinant; tags: N-terminal GST; dsDNA, one strand shown. Put shortly:
as §1

The next assay has as its target T7, ELF3 (Homo sapiens, UniProt P78545 1-371).
T7 sequence: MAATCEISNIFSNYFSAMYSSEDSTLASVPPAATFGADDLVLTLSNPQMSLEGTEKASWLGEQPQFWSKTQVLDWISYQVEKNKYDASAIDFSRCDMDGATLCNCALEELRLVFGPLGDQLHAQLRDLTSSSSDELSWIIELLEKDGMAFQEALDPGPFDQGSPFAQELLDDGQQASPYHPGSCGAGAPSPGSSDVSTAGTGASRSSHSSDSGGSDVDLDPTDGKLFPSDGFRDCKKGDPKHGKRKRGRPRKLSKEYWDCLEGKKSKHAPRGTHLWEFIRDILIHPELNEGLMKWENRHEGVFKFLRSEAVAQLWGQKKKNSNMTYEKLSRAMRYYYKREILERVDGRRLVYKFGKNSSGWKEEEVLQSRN
The settings on record: protein: recombinant; tags: N-terminal GST; dsDNA, one strand shown. In outline: as §1

The next assay has as its target ETV1 (Homo sapiens, UniProt P50549 1-477). The settings on record: protein: recombinant; tags: N-terminal GST; dsDNA, one strand shown. Put shortly:
as §1

A further assay has as its target T8, ETV3L (Homo sapiens, UniProt Q6ZN32 1-361).
T8 sequence: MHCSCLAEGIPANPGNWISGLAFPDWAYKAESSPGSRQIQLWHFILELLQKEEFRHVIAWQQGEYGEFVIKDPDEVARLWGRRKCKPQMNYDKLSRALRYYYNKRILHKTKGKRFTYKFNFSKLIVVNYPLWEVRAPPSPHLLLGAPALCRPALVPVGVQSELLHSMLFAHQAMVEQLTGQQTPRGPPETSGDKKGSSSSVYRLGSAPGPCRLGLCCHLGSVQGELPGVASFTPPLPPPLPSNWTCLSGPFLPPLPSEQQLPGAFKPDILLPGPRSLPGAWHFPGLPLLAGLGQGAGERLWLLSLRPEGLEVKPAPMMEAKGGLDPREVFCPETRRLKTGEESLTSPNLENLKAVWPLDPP
The following applies: protein: recombinant; tags: N-terminal GST; dsDNA, one strand shown. Put shortly:
as §1

The target of the next assay is T9, SPDEF (Homo sapiens, UniProt O95238 1-335).
T9 sequence: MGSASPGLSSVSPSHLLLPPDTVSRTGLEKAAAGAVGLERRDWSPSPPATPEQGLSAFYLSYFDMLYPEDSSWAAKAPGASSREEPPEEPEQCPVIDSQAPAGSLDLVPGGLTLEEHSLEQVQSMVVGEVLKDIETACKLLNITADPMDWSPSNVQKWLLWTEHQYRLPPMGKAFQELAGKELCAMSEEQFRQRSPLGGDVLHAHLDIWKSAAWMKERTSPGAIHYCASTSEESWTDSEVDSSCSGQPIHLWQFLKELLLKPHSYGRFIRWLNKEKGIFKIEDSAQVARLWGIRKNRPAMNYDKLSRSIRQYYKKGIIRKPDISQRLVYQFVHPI
The settings on record: protein: recombinant; tags: N-terminal GST; dsDNA, one strand shown. In outline: as §1

In the next assay the target is T10, ETV7 (Homo sapiens, UniProt Q9Y603 1-341).
T10 sequence: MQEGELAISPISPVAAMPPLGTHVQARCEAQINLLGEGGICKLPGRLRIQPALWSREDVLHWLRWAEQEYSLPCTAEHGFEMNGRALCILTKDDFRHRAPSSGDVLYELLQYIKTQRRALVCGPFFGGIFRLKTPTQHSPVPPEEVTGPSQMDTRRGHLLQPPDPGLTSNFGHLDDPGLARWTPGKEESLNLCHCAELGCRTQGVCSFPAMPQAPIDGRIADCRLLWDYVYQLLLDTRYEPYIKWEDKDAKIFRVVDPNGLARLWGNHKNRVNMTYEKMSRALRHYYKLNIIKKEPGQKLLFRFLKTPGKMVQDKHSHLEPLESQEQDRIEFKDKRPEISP
The settings on record: protein: recombinant; tags: N-terminal GST; dsDNA, one strand shown. In outline:
as §1

Another assay concerns the target T11, ELF5 (Homo sapiens, UniProt Q9UKW6-2 1-255).
T11 sequence: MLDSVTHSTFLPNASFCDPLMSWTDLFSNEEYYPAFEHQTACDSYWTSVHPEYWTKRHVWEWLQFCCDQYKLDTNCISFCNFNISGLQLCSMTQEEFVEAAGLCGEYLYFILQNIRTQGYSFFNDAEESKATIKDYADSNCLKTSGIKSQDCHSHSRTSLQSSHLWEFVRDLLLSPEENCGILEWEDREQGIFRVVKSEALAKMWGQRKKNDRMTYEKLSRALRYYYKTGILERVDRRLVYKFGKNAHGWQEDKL
The settings on record: protein: recombinant; tags: N-terminal GST; dsDNA, one strand shown. Put shortly:
as §1

The target in the next assay is T12, ETV3 (Homo sapiens, UniProt P41162-2 1-143).
T12 sequence: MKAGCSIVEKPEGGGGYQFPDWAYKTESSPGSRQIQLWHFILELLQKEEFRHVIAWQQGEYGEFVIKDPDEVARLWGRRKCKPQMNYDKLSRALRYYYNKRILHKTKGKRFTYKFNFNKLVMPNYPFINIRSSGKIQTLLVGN
The following applies: protein: recombinant; tags: N-terminal GST; dsDNA, one strand shown. Put shortly: as §1

Sequence of ETV1 (P50549 whole entry): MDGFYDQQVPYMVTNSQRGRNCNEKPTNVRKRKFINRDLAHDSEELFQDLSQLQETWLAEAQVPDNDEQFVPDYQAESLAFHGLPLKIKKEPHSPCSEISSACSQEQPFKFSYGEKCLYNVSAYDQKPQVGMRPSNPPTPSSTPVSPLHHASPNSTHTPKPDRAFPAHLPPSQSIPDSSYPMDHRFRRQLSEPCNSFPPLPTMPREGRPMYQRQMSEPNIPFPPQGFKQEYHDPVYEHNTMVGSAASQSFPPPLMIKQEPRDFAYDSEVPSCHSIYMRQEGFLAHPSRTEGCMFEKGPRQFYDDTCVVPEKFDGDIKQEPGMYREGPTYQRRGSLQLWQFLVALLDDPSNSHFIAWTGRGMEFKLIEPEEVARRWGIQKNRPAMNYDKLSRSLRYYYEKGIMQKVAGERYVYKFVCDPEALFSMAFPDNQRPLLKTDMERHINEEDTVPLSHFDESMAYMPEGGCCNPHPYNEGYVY
Sequence of SPIB (Q01892 whole entry): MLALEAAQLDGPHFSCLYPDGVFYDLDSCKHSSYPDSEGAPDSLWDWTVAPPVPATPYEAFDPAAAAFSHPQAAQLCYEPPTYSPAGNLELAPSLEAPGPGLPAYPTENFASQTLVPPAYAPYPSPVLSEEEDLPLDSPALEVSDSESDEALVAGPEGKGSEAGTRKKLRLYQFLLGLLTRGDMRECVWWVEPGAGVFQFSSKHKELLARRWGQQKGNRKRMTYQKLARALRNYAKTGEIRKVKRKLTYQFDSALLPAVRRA
Sequence of HSF1 (Q00613 whole entry): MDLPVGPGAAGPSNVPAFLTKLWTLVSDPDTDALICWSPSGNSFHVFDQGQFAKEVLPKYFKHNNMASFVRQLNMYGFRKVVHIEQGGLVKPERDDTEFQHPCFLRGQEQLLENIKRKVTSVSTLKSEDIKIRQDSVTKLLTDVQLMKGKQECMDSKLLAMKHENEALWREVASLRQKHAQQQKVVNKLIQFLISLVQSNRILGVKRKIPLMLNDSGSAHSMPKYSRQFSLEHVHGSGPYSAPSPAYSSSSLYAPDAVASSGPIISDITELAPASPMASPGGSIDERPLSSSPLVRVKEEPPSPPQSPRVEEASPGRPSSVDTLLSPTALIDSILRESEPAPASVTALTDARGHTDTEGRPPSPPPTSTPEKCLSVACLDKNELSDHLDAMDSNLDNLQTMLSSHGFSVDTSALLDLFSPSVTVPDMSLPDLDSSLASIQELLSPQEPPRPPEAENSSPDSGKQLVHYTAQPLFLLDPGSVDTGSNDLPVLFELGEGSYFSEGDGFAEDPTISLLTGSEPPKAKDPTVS
Sequence of ELF1 (P32519 whole entry): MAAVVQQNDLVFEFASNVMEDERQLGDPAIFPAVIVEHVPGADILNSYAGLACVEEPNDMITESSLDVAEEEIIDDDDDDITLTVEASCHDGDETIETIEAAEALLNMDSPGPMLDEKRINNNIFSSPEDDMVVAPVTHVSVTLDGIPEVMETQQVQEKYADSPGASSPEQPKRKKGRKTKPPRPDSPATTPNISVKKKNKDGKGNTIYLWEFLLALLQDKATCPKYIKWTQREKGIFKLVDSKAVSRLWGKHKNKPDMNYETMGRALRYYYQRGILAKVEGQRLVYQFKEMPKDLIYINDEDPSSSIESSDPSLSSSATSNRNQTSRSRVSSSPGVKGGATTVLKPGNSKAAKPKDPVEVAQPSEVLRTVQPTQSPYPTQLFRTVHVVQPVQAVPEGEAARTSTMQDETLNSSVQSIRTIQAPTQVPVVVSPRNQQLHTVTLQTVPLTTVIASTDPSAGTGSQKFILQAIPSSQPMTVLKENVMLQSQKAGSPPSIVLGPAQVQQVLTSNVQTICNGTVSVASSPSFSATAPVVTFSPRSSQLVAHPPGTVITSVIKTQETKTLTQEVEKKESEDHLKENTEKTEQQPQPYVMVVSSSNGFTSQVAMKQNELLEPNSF

In the case of GGTTCT, the binding signal with FLI1 is 1.07 fold enrichment (6-mer frequency, TF over GST control); in the assay with ELK1, 1.02 fold enrichment (6-mer frequency, TF over GST control); with GABPA, 1.02 fold enrichment (6-mer frequency, TF over GST control); with ELF1 it was 1.03 fold enrichment (6-mer frequency, TF over GST control); in the assay with SPIB, 1.05 fold enrichment (6-mer frequency, TF over GST control); with ELK3, 1.11 fold enrichment (6-mer frequency, TF over GST control). For the same sequence, the binding signal in the assay with HSF1 is 1.54 fold enrichment (6-mer frequency, TF over GST control); with ELK4 it was 1.03 fold enrichment (6-mer frequency, TF over GST control); with ETV2, 1.19 fold enrichment (6-mer frequency, TF over GST control); with ELF3 it was 1.08 fold enrichment (6-mer frequency, TF over GST control); with ETV1, 1.01 fold enrichment (6-mer frequency, TF over GST control); in the assay with ETV3L it was 1.01 fold enrichment (6-mer frequency, TF over GST control). Moreover, the binding signal with SPDEF was 1.01 fold enrichment (6-mer frequency, TF over GST control); with ETV7, 1.01 fold enrichment (6-mer frequency, TF over GST control); with ELF5, 1.01 fold enrichment (6-mer frequency, TF over GST control); with ETV3, 1 fold enrichment (6-mer frequency, TF over GST control).

For the origin of these results see PMC7862700, “An all-to-all approach to the identification of sequence-specific readers for epigenetic DNA modifications on cytosine”.
